# HCV inh = qHTS Assay for Inhibitors of Hepatitis C Virus (HCV) | Huh7.5.1 HCVcc-Cre infection, luciferase reporter, 44 h | Potency, µM (top dose mostly 41.8 µM), without a hit: at the highest dose activity change, negative = inhibition, hits mostly inhibitors | 3.4% of 340,000 active | AID 651820, 2012; active = well fitted inhibition curve with a large enough effect; inconclusive = small, poorly fitted or top-dose-only effect, or another doubt; inactive = no such curve, though single readings can be large or run the other way; also: potency is read from the fitted curve at half-maximal effect
#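 HCVcc-Cre virus at an moi near 0.5 was added right after compound to cells cultured 4 h from seeding (1,000 cells/well). Luciferase activity was determined 44 h later, 15 min after substrate addition at RT.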
# LASV entry inh = qHTS for Inhibitors of binding or entry into cells for Lassa Virus. 1.2% of 300,000 active. Potency, µM (highest dose often 37.9 µM), for the others: top-dose activity change, negative = inhibition, hits mostly inhibitors. AID 540256, 2011. Lassa virus pseudotype entry inhibition, cell reporter; calls by dose curve; tested in HEK293 cells; also: potency is read from the fitted curve at half-maximal effect; nearly all actives have a fitted effect of over 50% in size
# Vaccinia Venus = qHTS for Stage-Specific Inhibitors of Vaccinia Orthopoxvirus: Venus Reporter Primary qHTS; Vaccinia virus Venus reporter expression, fluorescence; Potency, µM (top dose mostly 36.5 µM), inactives show top-dose activity change, negative = inhibition, actives largely listed as inhibitors; 0.46% of 330,000 active; AID 720580, 2013; calls by dose curve; tested in A549 cells; also: potency is read from the fitted curve at half-maximal effect; nearly all actives have a fitted effect of over 30% in size
# MARV entry inh = qHTS for inhibitors of binding or entry into cells for Marburg Virus | 1.8% of 300,000 active | Potency, µM (titrated, usually from 37.8 µM), inactives show top-dose activity change, negative = inhibition, hits mostly inhibitors | Marburg virus pseudotyped entry inhibition, cell reporter; calls by dose curve; tested in HEK293 cells; also: potency is read from the fitted curve at half-maximal effect
# VACV mCherry inh = qHTS for Stage-Specific Inhibitors of Vaccinia Orthopoxvirus: mCherry Reporter Primary qHTS; Vaccinia virus mCherry reporter infection, fluorescence; Potency, µM (titrated, usually from 36.5 µM), without a hit: at the top dose activity change, negative = inhibition, most hits filed as inhibitors; 0.63% of 310,000 active; calls by dose curve; tested in A549 cells; also: potency is read from the fitted curve at half-maximal effect; nearly all actives have a fitted effect of over 35% in size
# HCMV inh = qHTS Assay for inhibitors of the human cytomegalovirus (HCMV); HFF cells, HCMV-luciferase reporter, 72 h; active compounds read low; activity change, negative = inhibition, % at 57.5 µM; 4.5% of 410,000 active; AID 1259415, 2018; in the data active = activity change below about -60%; inconclusive = no clear call, values can overlap the other calls; inactive = above about -39%
#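 Luciferase read-out from HCMV-luciferase-infected HFFs (MOI 1 PFU/cell) 72 h post infection at 37C; compounds added after 16 h cell attachment; activity normalized between buffer-only basal and Salinomycin (10uM) inhibitor controls.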
# The depositor's hits bear a star; i = inactive; ? = inconclusive; nt = not tested or not shown; ! = a repeat was not active; [ ] = remark or other dose. An excerpt weighted towards active compounds, which were near 7.8% of everything screened. % is scaled to controls: 0 for no effect and ±100 for the full control effect.
SMILES,HCV inh,LASV entry inh,Vaccinia Venus,MARV entry inh,VACV mCherry inh,HCMV inh
Nn1c(SC/C=C/c2ccccc2)nnc1-c1ccncc1,14.9%,-19.6%,-15.1%,21.6%,i,-68.9*
COc1ccc(-c2[nH]ncc2-c2csc(C)n2)c(O)c1,0.9%,nt,nt,nt,nt,?
COc1ccccc1Nc1nc(NCCC(C)C)nc(N)c1[N+](=O)[O-],12.6µM*,nt,nt,nt,nt,?
CCOC(=O)C1=C(c2ccccc2)N=c2s/c(=C\c3ccc(O)cc3)c(=O)n2C1c1cccs1 (stereo not drawn),10µM*,16.4µM*,i,?,54.2%,44.7
CCSc1ccc2c(c1)N(CCCN1CCN(C)CC1)c1ccccc1S2,?,nt,?,nt,-21.1%,-38.2
COc1cccc(CNC(=O)CN2C(=O)CSc3c2c(C)nn3-c2ccccc2)c1OC,nt,-25.7%[46.1 µM],1.7%,nt,1.1%,-15.0
COc1ccc(N(C(=O)c2ccco2)C(C(=O)NC2CCCCC2)c2ccccc2)cc1 (stereo not drawn),-13.7%,?,-28.4%,1.1%,nt,-77.1*
CN1C(=O)/C(=C/c2cccc(Cl)c2)Sc2ccc(C(=O)NCc3cccnc3)cc21,10µM*,nt,nt,nt,nt,-13.9
COc1ccc(Br)cc1CNC(=O)C1COc2ccccc2C1 (stereo not drawn),nt,?,-5.6%,nt,-0.3%,-5.6
CC1CCc2c(sc(NC(=O)Cn3nc(C(=O)O)c4ccccc4c3=O)c2C#N)C1 (stereo not drawn),-6.3%,nt,nt,nt,nt,-23.9
O=C(C[n+]1ccccc1)c1ccc(-c2ccccc2)cc1,5.5%,22.2%,-12.3%,-29.3%[46.1 µM],-8.3%,2.5
CC(C)(C)C1CCC2(CC1)C(C#N)=C(SCC(=O)NC1CCCCC1)NC(=O)C2C#N (stereo not drawn),4.3%,-8.3%,-26.8%,-27.8%,?,-63.0*
OCCN1CCN(CCCN2c3ccccc3CCc3ccccc32)CC1,nt,nt,-19.2%,nt,?,0.0
COc1ccc(C(=O)Nc2ccccc2N2CCOCC2)cc1Br,-25.6%,-10.9%,-5.7%,-17.8%,-7.8%,7.6
Cc1cnc2ccccc2c1/C=C/c1ccc(N)cc1,nt,nt,-20.8%,nt,-28.4%,nt
COc1ccc(-c2cc(C(F)(F)F)n3nc(C(=O)Nc4cc(Cl)cc(Cl)c4)cc3n2)cc1,nt,-1.9%[46.1 µM],-11.0%,0.2%[46.1 µM],-7.1%,13.7
CC(=O)Oc1ccc(N(C(C)=O)S(=O)(=O)c2ccc3ccccc3c2)cc1,?,nt,nt,nt,nt,-70.9*
CCC(Sc1nc2nccnc2c(=O)n1Cc1ccccc1Cl)C(=O)NC1CCCCC1 (stereo not drawn),nt,-0.2%[46.1 µM],-3.2%,nt,i,-13.3
Cc1noc2ncnc(Sc3ccc(Cl)cc3)c12,?,-20.3%,-3.1%,?,nt,-79.2*
COC(=O)c1c(Cl)c2n3ccccc3c(C)c(-c3ccccc3)c-2c1C(=O)OC,12.6µM*,-25.9%,40.8%,?,i,89.6
COC1C=CC23c4cc5c(cc4CN(CC2O)C3C1)OCO5 (stereo not drawn),nt,nt,1.78µM*,nt,1.26µM*,nt
CCC1(C2CCN(C(=O)c3ccccc3C(C)=O)CC2)NC(=O)N(CCc2scnc2C)C1=O (stereo not drawn),nt,nt,-15.8%,nt,-15.3%,nt
CCOC(=O)c1cccc(Nc2cc(C)nc(C)n2)c1,nt,5.4%[46.1 µM],-8.2%,1.5%[46.1 µM],-12.3%,9.4
C=CCNC(=S)N/N=C/c1ccc(N(CC)Cc2ccccc2)cc1,?,16.4µM*,?,11.6µM*,?,-12.2
N#Cc1c(N)nc(SCc2ccccn2)c(C#N)c1-c1cccs1,?,?,nt,1.0%,nt,-68.5*
SMILES,HCV inh,LASV entry inh,Vaccinia Venus,MARV entry inh,VACV mCherry inh,HCMV inh
CCOC(=O)c1cc([N+](=O)[O-])cc([N+](=O)[O-])c1Sc1ncnc2nc[nH]c12,?,1.41µM*,-18.6%,?,?,14.7
COc1cc(-c2cc(C)c3c(OC)ccc(OC)c3n2)cc2c1OCCN(C(=O)C(C)c1n[nH]c(=O)c3ccccc13)C2 (stereo not drawn),nt,nt,-3.6%,nt,-11.3%,nt
COC(=O)CS(=O)(=O)c1nc2ccccc2nc1N1CCCCC1,nt,20.1%[46.1 µM],-16.7%,-29.2%[46.1 µM],-26.6%,-66.2*
O=C(Nc1ccc(Cc2ccncc2)cc1)c1ccc([N+](=O)[O-])o1,?,?,?,?,10µM*,-100.9*
O=C(OCc1ccc(C(=O)c2ccccc2)cc1)c1cccc(-c2nnc(-c3ccccc3)o2)c1,14.1µM*,?,nt,?,nt,?
O=C(NCCc1ccc(F)cc1)c1cc2ccccc2oc1=O,20.3%,nt,nt,nt,nt,14.5
O=C(c1ccc(NC(=S)Nc2ccc(Cl)c(Cl)c2)cc1)N1CCCC1,3.2%,-10.9%,-19.4%,15.2%,i,-62.4*
CCC(C)C(=O)Nc1ccc(S(=O)(=O)Nc2nccs2)cc1 (stereo not drawn),-17.5%,nt,nt,nt,nt,12.2
COc1ccc(CCNC(=O)C2CCN(Cc3nc(-c4ccccc4C)oc3C)CC2)cc1OC,7.94µM*,-7.3%,nt,?,nt,-17.8
COc1cc(OC)cc(C(=O)Nc2ccc3nc4n(c(=O)c3c2)CCCCC4)c1,?,-13.4%[46.1 µM],-9.4%,?,-8.9%,17.4
CCOc1ccccc1NC(=O)c1ccc(OCC)c([N+](=O)[O-])c1,-23.7%,14.4%,-9.9%,15.4%,i,-65.0*
O=C(c1cc(COc2ccc(F)cc2Cl)on1)N1CCCC(c2ccccc2)C1 (stereo not drawn),?,?,-11.1%,?,-6.4%,-37.2
Cc1ccc2c(c1)CN(CCNC(=O)c1cc3ccccc3oc1=O)CC(C)O2 (stereo not drawn),nt,nt,0.6%,nt,-7.2%,nt
O=c1c2ccccc2c(-c2cccc(C(F)(F)F)c2)nn1-c1ccccc1,8.0%,?,-13.0%,?,-12.1%,-3.7
Cc1cc2c(c(-c3cnccn3)c1)OC(CNC(=O)c1cc(C(C)C)[nH]n1)C2 (stereo not drawn),nt,nt,-16.7%,nt,i,nt
Cc1ccccc1Cn1c(=O)n(Cc2ccco2)c(=O)c2sc3ccccc3c21,nt,0.1%[46.1 µM],-2.5%,?,-2.7%,-69.4*
O=C(COC(=O)/C=C/c1cccs1)NC1CC1,17.9%,?,-8.0%,?,i,-60.4*
Cc1cc2c(C)cc(=O)[nH]c2cc1NC(=O)CCl,11.2µM*,nt,nt,-0.6%,nt,-24.9
O=C(Nc1nnc(C2=COCCO2)o1)c1ccc(S(=O)(=O)N2CCCC2)cc1,10.0%,2.1%[46.1 µM],-5.6%,2.8%[46.1 µM],-2.6%,?
COc1ccc(CNC(=O)c2cnc3ccc(C)cn3c2=O)cc1,nt,nt,-10.7%,2.7%[46.1 µM],-12.0%,11.5
CCOC(=O)c1cc2c(=O)n3ccccc3nc2n(CC(C)C)c1=NC(=O)COc1ccc(Cl)cc1,nt,20.2%[46.1 µM],-16.9%,-2.7%[46.1 µM],-24.3%,13.4
